Measurements as given in PubChem BioAssay (NCATS).
Inconclusive results are not listed. Active and inactive are the calls of the source. Calls follow the shape of the dose curve; as a rule, active = well fitted curve in the direction sought with a large enough effect; inconclusive = small, poorly fitted or top-dose-only effect, or another doubt; inactive = no such curve, though single readings can be large; an effect the other way counts as inactive or inconclusive.

Tests used:
[1] = qHTS Assay for Identifying Gametocytocidal Compounds (AID 743244);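 also: actives lower the fluorescent signal which means gametocytes are killed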; conditions: P. falciparum 3D7 stage III-V gametocytes, alamarBlue, 72 h; max response: stronger effect = lower value
Procedure, shortened: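 3D7 gametocytes, stages III–V, 20,000/well; cpd 72 h, 37 °C/5% CO2; + alamarBlue 24 h; fluor. Ex 525/Em 598.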

[2] = qHTS assay to identify small molecule inhibitors of chordoma cells - UCH-1 (AID 1259355); conditions: UCH-1 chordoma viability, CellTiter-Glo, 48 h, combination, with auranofin plus four topoisomerase inhibitors; series mostly up to 46.1 µM; also: nearly all actives have a fitted effect of over 55% in size
Procedure, shortened: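 Screening used approved and investigational drugs in 15-point titration against 800 seeded cells per well. A fixed combination of auranofin with camptothecin, doxorubicin, rubitecan and topotecan followed compound addition, and growth was scored by CellTiter-Glo after 48hr.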

[3] = qHTS assay to identify small molecule inhibitors of chordoma cells - UCH-2 (AID 1259356); conditions: UCH-2 chordoma viability, CellTiter-Glo ATP luminescence, 48 h; series mostly up to 46.1 µM
[4] = P-glycoprotein substrates identified in KB-8-5-11 adenocarcinoma cell line, qHTS therapeutic library screen (AID 1346987); conditions: KB-8-5-11 (P-gp overexpressing) viability, CellTiter-Glo, 72 h; series mostly up to 44.5 µM; also: nearly all actives have a fitted effect of over 65% in size
Procedure, shortened: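 In this qHTS, P-gp-rich KB-8-5-11 cells received library compounds across a concentration range. Viability was quantified by luminescence after 72 h at 37 degree C.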
% is scaled to controls: 0 for no effect and ±100 for the full control effect.

NCC[C@H](O)C(=O)N[C@@H]1C[C@H](N)[C@@H](O[C@H]2O[C@H](CN)[C@@H](O)[C@H](O)[C@H]2O)[C@H](O)[C@H]1O[C@H]1O[C@H](CO)[C@@H](O)[C@H](N)[C@H]1O
inactive: max response [1] -2.69% | Potency [2] | Potency [3] | Potency [4]

CC1(C)S[C@@H]2[C@H](N3C(=O)C(c4ccccc4)NC3(C)C)C(=O)N2[C@H]1C(=O)O (stereo partly specified)
inactive: max response [1] 5.31% | Potency [2] | Potency [3] | Potency [4]

CCCC(=O)Nc1c(I)cc(I)c(CC(CC)C(=O)O)c1I (stereo unspecified)
inactive: max response [1] 15% | Potency [2] | Potency [3] | Potency [4]

COc1ccc(/C=C/C(=O)O)cc1
inactive: max response [1] -1.23% | Potency [2] | Potency [3] | Potency [4]

CC(=O)Oc1cc(C(F)(F)F)ccc1C(=O)O
inactive: max response [1] 17% | Potency [2] | Potency [3] | Potency [4]

NC(N)=NCC1COc2ccccc2O1 (stereo unspecified)
inactive: max response [1] -11.6% | Potency [2] | Potency [3] | Potency [4]

CC(=O)Nc1ccc(OC(C)=O)cc1
inactive: max response [1] -5.2% | Potency [2] | Potency [3] | Potency [4]

COc1ccc([C@@H]2CC(=O)c3c(O)cc(O[C@@H]4O[C@H](CO[C@@H]5O[C@@H](C)[C@H](O)[C@@H](O)[C@H]5O)[C@@H](O)[C@H](O)[C@H]4O)cc3O2)cc1O
inactive: max response [1] 22.8% | Potency [2] | Potency [3] | Potency [4]

O=C(OC[C@H]1O[C@](O)(COC(=O)c2cccnc2)[C@@H](OC(=O)c2cccnc2)[C@@H]1OC(=O)c1cccnc1)c1cccnc1
inactive: max response [1] -9.26% | Potency [2] | Potency [3] | Potency [4]
